Unmarked numbers belong to inactive results. No rule for the calls is given here.
Target: Pantothenate synthetase (Mycobacterium tuberculosis (strain ATCC 25618 / H37Rv)) (UniProt P9WIL5)
Experiment: Coupled enzyme confirmation of inhibitors against recombinant Mtb PanC (AID 375);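 also: 0% = full reaction with vehicle and 100% = no enzyme background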
Details: coupled enzyme assay; at 10 µM, hits give high values

Sequence of Pantothenate synthetase (Mycobacterium tuberculosis (strain ATCC 25618 / H37Rv)) (P9WIL5 whole entry, looked up): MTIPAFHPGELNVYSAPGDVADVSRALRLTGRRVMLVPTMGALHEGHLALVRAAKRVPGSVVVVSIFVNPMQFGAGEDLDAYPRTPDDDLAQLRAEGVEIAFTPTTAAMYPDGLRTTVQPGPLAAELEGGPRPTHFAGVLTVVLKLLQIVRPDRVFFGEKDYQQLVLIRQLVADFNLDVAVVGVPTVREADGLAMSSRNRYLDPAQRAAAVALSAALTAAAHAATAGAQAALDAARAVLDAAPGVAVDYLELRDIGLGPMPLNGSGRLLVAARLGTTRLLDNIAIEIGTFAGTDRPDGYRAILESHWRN

SMILES	inhibition [%]
CC1Cc2cc(/C(O)=C3/C(=O)C(=O)N(CCN4CCOCC4)C3c3cccc(O)c3)ccc2O1 (centres undefined)	6
CCC1CCCCN1C(=O)Cn1c(C(=O)OC)cc2sc(Cl)cc21 (centres undefined)	0
Cc1cc(NS(=O)(=O)c2ccc(NC(=O)Nc3ccc4c(c3)OCO4)cc2)no1	0
CC(=O)n1cc(-c2ccncc2)c2ccccc21	0
CCCN1CCN(C(=O)Cn2c(=O)oc3cc(S(=O)(=O)NCc4ccccc4)ccc32)CC1	3
O=C1C=C(NCc2ccco2)C2(CCCCC2)O1	0
O=C(CCNS(=O)(=O)c1ccc(Cl)cc1)NCc1ccccn1	0
CCCN(CCC)CCNC(=O)C(NS(=O)(=O)c1ccc2c(c1)CCC(=O)N2)c1ccccc1 (centres undefined)	0
COc1ccccc1OCc1ccc(C(=O)N2CCN(C(=O)c3ccco3)CC2)cc1	1
CNc1ccc(C(O)(C(F)(F)F)C(F)(F)F)cc1C(O)(C(F)(F)F)C(F)(F)F	0
CCOCCCNC(=O)C(c1ccc(C)cc1)N(Cc1ccc2c(c1)OCO2)C(=O)c1cnccn1 (centres undefined)	0
CC1CCN(C(=O)Cn2cc3c(n2)CCCC3)CC1	0
COc1ccc(C(=O)Nc2nc(C)c(C(=O)N(C)C)s2)cc1OC	0
CCOC(=O)c1ccc(N(CC(=O)NC2CCCC2)C(=O)CNC(=O)c2ccco2)cc1	6
O=C(Cc1nn[nH]n1)NCCC1=CCCCC1	4
O=C(CN1C(=O)COc2ccccc21)NCCCN1CCN(Cc2ccccc2)CC1	0
CCOC(=O)C1C(=O)N(C(=O)c2ccc(OC)cc2)CC1c1ccccc1 (centres undefined)	0
CC(=O)Nc1cccc(OCC(O)Cn2cnc3ccccc32)c1 (centres undefined)	0
O=C(c1cc2ccccc2oc1=O)N1CCN(c2ccc(N3CCOCC3)nn2)CC1	0
Cc1ccc(F)cc1NC(=O)C1CCCN(c2ncccn2)C1 (centres undefined)	7

SMILES	inhibition [%]
COc1cccc(/C=N/n2c(-c3ccco3)nc3ccccc3c2=O)c1	1
CC(Oc1ccc2oc(-c3ccccc3)c(C(=O)O)c2c1)C(=O)O (centres undefined)	0
Cc1cc(C(=O)NCc2cccnc2)no1	0
Cc1cc(N2C(=O)CC(N3CCN(c4ccc(C(=O)c5cccs5)cc4)CC3)C2=O)no1 (centres undefined)	0
Nc1ncnc2c1ncn2[C@@H]1O[C@H](CO)[C@@H](O)[C@H]1O	0
O=C(NC1CC1)C1CCC(=O)N1C1CCCC1 (centres undefined)	4
Oc1ccc(-c2n[nH]c(=S)n2Cc2ccccc2)cc1	0
CCNCC(O)COCC(O)CNCC (centres undefined)	0
COCCNC(=O)C(c1ccncc1)N(C(=O)Cn1nnc2ccccc21)c1ccc(OC)cc1 (centres undefined)	0
COc1cc(SC)ccc1C(=O)Nc1ccon1	0
Cc1cccn2cc(-c3ccccc3)nc12	0
Cc1cc(C(=O)COC(=O)c2n[nH]c3ccccc23)c(C)n1C	0
COc1ccc(N2C(=O)C3C4C=CC(C4)C3C2=O)nn1 (centres undefined)	8
CCCc1ccc(Oc2cn[nH]c2-c2ccc(O)c(C)c2O)cc1	0
CCC(=O)Oc1ccc2c(C)cc(=O)oc2c1C	2
CCCn1c(NCc2cc(C)ccc2O)nc2ccccc21	0
Cc1onc(-c2ccccc2)c1C(=O)NCCN1CCOCC1	3
CC(=O)Nc1ccc(Cl)c(C(N)=O)c1	2
Cc1nnc(SCC(=O)N2CC(=O)Nc3ccccc32)n1-c1ccccc1	2
